Bioassay records from PubChem BioAssay.
IP6K1 inh = Primary qHTS assay for small molecule inhibitors of Inositol hexaphosphate kinase 1 (IP6K1) | Inositol hexakisphosphate kinase 1 (Homo sapiens), Q92551 | IP6K1 kinase, ADP-Glo luminescence, 2 h; hits give low values | actives 0.81% (n = 140,000) | activity change, % (series mostly up to about 58 µM); in the data active = activity change below about -25%
Target sequence (Q92551 whole entry, looked up): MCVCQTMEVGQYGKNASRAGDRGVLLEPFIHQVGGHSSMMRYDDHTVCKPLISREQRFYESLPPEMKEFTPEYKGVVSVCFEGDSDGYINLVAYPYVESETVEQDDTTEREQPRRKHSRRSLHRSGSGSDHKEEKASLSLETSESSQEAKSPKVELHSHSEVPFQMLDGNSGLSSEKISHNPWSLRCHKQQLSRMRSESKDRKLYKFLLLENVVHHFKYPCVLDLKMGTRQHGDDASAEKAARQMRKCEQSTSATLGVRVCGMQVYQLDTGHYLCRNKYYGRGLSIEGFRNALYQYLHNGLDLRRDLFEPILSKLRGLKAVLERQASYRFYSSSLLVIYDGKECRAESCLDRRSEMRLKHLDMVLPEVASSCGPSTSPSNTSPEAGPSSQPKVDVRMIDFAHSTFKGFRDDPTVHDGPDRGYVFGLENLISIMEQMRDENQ
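ADP-Glo luminescence measures ADP made by human IP6K1 during a 2 h RT reaction with ATP/IP6 (mix at 1.3 mM/130 uM); top library doses 57.5 and 19.1 uM final.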
KDM5B inh = Primary screen for KDM5B Histone Demethylases FDH-coupled qHTS; Lysine-specific demethylase 5B (Homo sapiens), Q9UGL1; AID 1347165, 2019; KDM5B demethylase, FDH-coupled NADH fluorescence (FDH is formaldehyde dehydrogenase); Potency, µM (top dose mostly 57.7 µM), most hits filed as inhibitors; actives 2.6% (n = 220,000); also: nearly all actives have a fitted effect of over 70% in size
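Coupled FDH/NAD⁺ fluorescence readout. KDM5BΔAP 200 nM final; compound titration, 10 min RT preincubation; substrate mix 12.5 µM H3K4me3, 25 µM 2-OG, 50 µM Fe(II), 100 µM ascorbate, 0.25 mM NAD⁺, 0.25 U/mL FDH; ΔRFU over 30 min.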
IP6K1 conf = Confirmatory qHTS assay for small molecule inhibitors of Inositol hexaphosphate kinase 1 (IP6K1); actives 13% (n = 1,200); shares compounds with IP6K1 inh; AID 1645852, 2021; Potency, µM (highest dose often 49 µM), actives largely listed as inhibitors; recombinant IP6K1 kinase, ADP-Glo luminescence, 2 h; also: nearly all actives have a fitted effect of over 65% in size
Of the large screens only hits and unclear results are named; the others gave an inactive call (follow-up assays come after a bar, where shown). The list is not random: actives were taken first. Their share in the collection is about 2.8%. Unless noted, calls follow the shape of the dose curve; as a rule, active = well fitted inhibition curve with a large enough effect; inconclusive = small, poorly fitted or top-dose-only effect; inactive = no such curve, though single readings can be large or run the other way.

C#CCN1C(=O)[C@@H]2[C@H](c3ccccc31)[C@@H](C(=O)OCC)[C@@H](c1ccccc1)N2C(=O)c1ccco1	none (no result: KDM5B inh)
C#CC1(O)CCC2C3CCC4=CC(=O)CCC4=C3C=CC21C (configuration not stated)	none (no result: KDM5B inh)
O=[S+]1([O-])NC2(CCN(Cc3cccnc3)C2)COc2ccncc21 (configuration not stated)	none
CC[C@H]1CN2CC[C@H]1C[C@@H]2CNCc1cc2ccccc2o1	none
COCC1CN(Cc2cccnc2)CC12CCNCC2 (configuration not stated)	KDM5B inh inconclusive
O=C1CO[C@H]2CN(Cc3ncc[nH]3)C[C@H]2N1Cc1ccncc1	KDM5B inh 35.5µM
CN1c2ncccc2CN(Cc2ccccn2)CC[C@H]1CO	KDM5B inh 32µM
Cc1nc(-c2ccccc2)cc([C@H]2CN3CC[C@H]2C[C@@H]3CNS(C)(=O)=O)n1	KDM5B inh inconclusive
FC(F)(F)CN1C2CCC1CN(c1ccccn1)C2	KDM5B inh inconclusive
COc1cccc(N2CC3CCC(C2)N3CC(F)(F)F)n1	KDM5B inh 100µM
CN1Cc2ccccc2-n2ccnc2C12CCN(C(=O)c1cccc(C(F)(F)F)c1)CC2	none
CCOC(=O)[C@H]1CN(C(=O)c2ccc(Cl)cc2)[C@]2(C)C(=O)N(CCOC)c3ccccc3[C@H]12	none (no result: KDM5B inh)
CN1c2ncccc2CN(Cc2ccccc2)CC[C@H]1CO	KDM5B inh 32µM
CN1CCN(C(=O)Cc2c[nH]c3ncc(-c4ccsc4)cc23)CC1	KDM5B inh 40µM
NCC(c1ccc(Cl)cc1)N1CCCC1 (configuration not stated)	none (no result: IP6K1 inh)
CCOC(=O)[C@@H]1[C@H]2c3ccccc3N(C)C(=O)[C@H]2N(C(=O)c2cccs2)[C@@H]1c1ccccc1	none (no result: KDM5B inh)
COc1cc2c(cc1Oc1ccccc1)NC(=O)C21CCN(c2nc(C)cc(C)n2)CC1	KDM5B inh inconclusive
O=C(Cc1ccccc1)N1Cc2ccccc2CC2(CCCCN2Cc2ccccn2)C1 (configuration not stated)	KDM5B inh inconclusive
CC(=O)N1CCC2(CC1)CC(c1cccnc1)=NO2	KDM5B inh 17.8µM
CN1CCN(C(=O)CCc2ccncc2)CC12CCNCC2	none
CCCCC1CN2CCCC2CN1 (configuration not stated)	none
CCOC(=O)[C@H]1CN(C(=O)COc2ccccc2)[C@]2(C)C(=O)N(CCOC(C)=O)c3ccccc3[C@H]12	none (no result: KDM5B inh)
CC(=O)Nc1ccc(S(=O)(=O)NC[C@H]2C[C@@H]3CCN2C[C@@H]3c2cc(-c3ccco3)nc(C)n2)cc1	KDM5B inh 31.6µM
CCOC(=O)[C@H]1CN(C(=O)c2ccc(Cl)cc2)[C@]2(C)C(=O)N(CC3CC3)c3ccccc3[C@H]12	none (no result: KDM5B inh)
Cc1nc(-c2ccco2)cc([C@H]2CN3CC[C@H]2C[C@@H]3CNC(=O)C2CCCCC2)n1	KDM5B inh 32µM
CC12Cc3cn[nH]c3C=C1CCC1C2CCC2(C)C1CCC2(C)O (configuration not stated)	IP6K1 inh -47 (no result: KDM5B inh) | IP6K1 conf 7.3µM
O=C1CO[C@H]2CN(Cc3ncc[nH]3)C[C@H]2N1Cc1cccnc1	KDM5B inh 25.1µM
COc1ccc(NC(=O)N2[C@H]3CC[C@@H]2c2cnc(-c4ccc(F)cc4)nc2C3)c(OC)c1	none
N=c1c2c(-c3ccccc3)c(-c3ccccc3)n(Cc3ccccc3)c2ncn1C1CCC(O)CC1 (configuration not stated)	none (no result: IP6K1 inh, KDM5B inh) | IP6K1 conf inactive
CCCS(=O)(=O)NC[C@H]1C[C@@H]2CCN1C[C@@H]2c1cc(-c2ccc(OC)c(OC)c2)nc(C)n1	KDM5B inh 25.1µM
CCNC(=O)NC[C@H]1C[C@@H]2CCN1C[C@@H]2c1cc(-c2ccc(N(C)C)cc2)nc(C)n1	KDM5B inh inconclusive
CC(=O)N1CCC2(CC1)C(=O)NN=C2c1cccnc1	none
COc1ccc(CC(=O)N2CCN(Cc3ccccc3-c3ccccc3F)CC2)cc1	none (no result: KDM5B inh)
CCOC(=O)[C@H]1CN(C(=O)/C=C/c2ccccc2)[C@]2(C)C(=O)Nc3ccccc3[C@H]12	none (no result: KDM5B inh)
CCOC(=O)[C@H]1CN(C(=O)Cc2ccc(OC)cc2)[C@]2(C)C(=O)N(CC3CC3)c3ccccc3[C@H]12	none (no result: KDM5B inh)
CN1CCN(C(=O)Cc2c[nH]c3ncc(-c4cccc(O)c4)cc23)CC1	none
c1cnc2c(c1)ncn2C1CCNCC1	none
Cc1ccc([C@H]2CN(C(=O)C(=O)c3cccn3C)[C@@H]3C4CCN(CC4)[C@H]23)cc1	IP6K1 inh -30 | IP6K1 conf inactive
CCCCCOc1cc2c(cc1-c1cc(/C=C/C(=O)O)ccc1O)C(C)(C)CCC2(C)C	IP6K1 inh -27 (no result: KDM5B inh) | IP6K1 conf inconclusive
O=C(Nc1ccccc1)Nc1ccc2n(c1=O)C[C@H]1C[C@@H]2CN(C(=O)c2cccs2)C1	KDM5B inh inconclusive
COc1ccc(C(=O)NC[C@H]2C[C@@H]3CCN2C[C@@H]3c2cc(-c3ccc(N(C)C)cc3)nc(C)n2)cc1	KDM5B inh 28.2µM
COc1ccc(-c2cc([C@H]3CN4CC[C@H]3C[C@@H]4COC(=O)NC3CCCCC3)nc(C)n2)cc1	none
O=C1CO[C@H]2CN(CC3CC3)C[C@H]2N1Cc1ccccn1	none
COc1cc2c(cc1Oc1cccc(N(C)C)c1)NC(=O)C21CCN(C(=O)CN2CCOCC2)CC1	none
Cc1nc(-c2ccc(N(C)C)cc2)cc([C@H]2CN3CC[C@H]2C[C@@H]3COC(=O)Nc2ccc(C(C)C)cc2)n1	none
ClCCN1CCOCC1	none (no result: IP6K1 inh)
Cc1nc(-c2ccco2)cc([C@H]2CN3CC[C@H]2C[C@@H]3CNS(=O)(=O)c2cccs2)n1	KDM5B inh inconclusive
O=C(Cc1ccc(Cl)nc1)N1CCN(CCCn2nc3n(c2=O)CCCC3)CC1	none (no result: KDM5B inh)
CCNC(=O)NC[C@H]1C[C@@H]2CCN1C[C@@H]2c1cc(-c2ccccc2)nc(C)n1	KDM5B inh inconclusive
CN1CCN(C(=O)Cc2c[nH]c3ncc(-c4ccoc4)cc23)CC1	KDM5B inh inconclusive
Cc1ccccc1-c1ccc2n(c1=O)C[C@H]1C[C@@H]2CN(C(=O)NC(C)C)C1	KDM5B inh 35.5µM
COCC(=O)N1CC[C@@H]2COCCN(Cc3cccnc3)[C@@H]2C1	none (no result: KDM5B inh)
COCCC(=O)Nc1ccc2n(c1=O)C[C@H]1C[C@@H]2CN(CCCc2ccccc2)C1	KDM5B inh 31.6µM
CC(C)NC(=O)N1C2CCC1CN(Cc1cccnc1)C2	none
O=[S+]1([O-])NC2(CCN(Cc3ccncc3)C2)COc2ccncc21 (configuration not stated)	KDM5B inh 40µM
COc1ccccc1NC(=O)N1C[C@@H]2C[C@H](C1)c1ccc(-c3ccccc3C)c(=O)n1C2	KDM5B inh inconclusive
Cc1oc2cc(OCC(=O)N3CCN(C)CC3)ccc2c(=O)c1Oc1ccccc1	none (no result: IP6K1 inh)
CCOC(=O)[C@H]1CN(S(=O)(=O)c2ccccc2)[C@]2(C)C(=O)N(CC3CC3)c3ccccc3[C@H]12	none (no result: KDM5B inh)
CC(C)Cc1nc2cccnc2n1C1CCNCC1	IP6K1 inh -33 | IP6K1 conf inactive
CO[C@@H]1CNC2Cc3c(oc4ccccc34)C1C2 (some centres not stated)	none (no result: KDM5B inh)
